# Source: PubChem (National Center for Advancing Translational Sciences (NCATS))
# The list is not random: actives were taken first. Their share in the collection is about 2%.
# S-ASM inh = human S-ASM enzyme inhibition; placental ASM, HMU-PC fluorogenic substrate, 60 min; P17405; Potency, µM (doses to about 57.5 µM), for inactives: at the highest dose activity change, negative = inhibition, actives largely listed as inhibitors; 340,000 compounds, 0.006% hits; AID 504937
# Target sequence (P17405 47-631 limits assumed): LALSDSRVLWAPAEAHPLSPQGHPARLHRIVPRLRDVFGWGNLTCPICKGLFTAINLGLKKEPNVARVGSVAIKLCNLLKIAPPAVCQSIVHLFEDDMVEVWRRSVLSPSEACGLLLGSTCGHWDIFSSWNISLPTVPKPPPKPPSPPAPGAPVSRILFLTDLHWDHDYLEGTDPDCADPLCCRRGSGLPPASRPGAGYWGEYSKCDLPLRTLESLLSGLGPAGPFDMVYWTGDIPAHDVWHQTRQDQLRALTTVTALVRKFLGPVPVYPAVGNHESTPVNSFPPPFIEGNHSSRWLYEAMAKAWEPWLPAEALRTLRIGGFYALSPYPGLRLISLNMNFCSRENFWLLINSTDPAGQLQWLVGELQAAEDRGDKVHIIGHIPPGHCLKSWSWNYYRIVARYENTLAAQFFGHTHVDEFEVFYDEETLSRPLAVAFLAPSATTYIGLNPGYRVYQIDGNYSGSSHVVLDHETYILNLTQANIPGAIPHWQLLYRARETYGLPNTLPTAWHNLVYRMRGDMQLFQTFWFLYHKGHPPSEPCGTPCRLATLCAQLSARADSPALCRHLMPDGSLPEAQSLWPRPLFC
#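 Fluorogenic HMU-PC substrate (9 uM final) is turned over by placental ASM in 60 min at 37 C after a 10 min compound preincubation. Reaction ended by alkaline stop (pH 10), with fluorescence read at 386/447 nm.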
# Abeta yeast res = restores growth of yeast expressing A-beta42 peptide; yeast expressing A-beta42, growth rescue, OD600, 48 h; response scale: 0% DMSO, 100% iron-clioquinol control; Potency, µM (highest dose often 46.1 µM), hits mostly activators; 410,000 compounds, 0.063% hits; AID 1347071; note: nearly all actives have a fitted effect of over 55% in size
#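 Yeast growth medium received pinned compounds, then yeast cells expressing toxic A-beta were added; plates incubated at 30 C for 48 hr. Growth read as absorbance at 600 nm, normalized to DMSO and equimolar FeCl3 plus clioquinol controls.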
# Rango-impB inh = prevents formation of the Rango-importin beta complex; Potency, µM (top dose mostly 92.2 µM), for the others: top-dose inhibition of complex formation; 340,000 compounds, 0.031% hits; AID 540263; Q14974; Rango CFP/YFP FRET sensor + importin beta, 45 min; calls by dose curve;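 note: 0% = DMSO wells and 100% = buffer wells lacking importin beta; nearly all actives have a fitted effect of over 15% in size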
#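 FRET biosensor Rango (snurportin 1 IBB between N-terminal EYFP and C-terminal Cerulean), 50 nM in PBS/1 mM DTT/0.02% Tween-20/0.1% BSA, preincubated 5 min RT with compound; 0.125 microM importin beta added, 45 min RT, CFP/YFP FRET ratio read.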
# TDP-43 yeast inh = inhibitors of TDP-43 toxicity in yeast | Potency, µM (highest dose often 46.1 µM), for the others: at the highest dose growth rescue (activation), usual class: activators | AID 652104 | TDP-43 expressing yeast growth rescue, BacTiter-Glo, 24 h | 410,000 compounds, 1.8% hits; note: % of control where 0% means no effect; nearly all actives have a fitted effect of over 50% in size
#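 Galactose-induced TDP-43 yeast, OD600=0.02, compound pinned; 24 hr, 30 deg C; BacTiter-Glo luminescence for growth. Inhibitors of TDP-43 toxicity read as activators.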
# aSyn yeast inh = alpha-synuclein toxicity inhibition in yeast; Yeast expressing alpha-synuclein, growth rescue, BacTiter-Glo, 24 h; Potency, µM (series often up to 46.1 µM), for the others: at the highest dose growth rescue (activation), actives largely listed as activators; 370,000 compounds, 0.14% hits; note: % of control where 0% means no effect; nearly all actives have a fitted effect of over 65% in size
#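 Galactose-induced alpha-syn yeast (OD600=0.02, raffinose-pregrown) + pinned cpd, 24 hr, 30 deg C; growth by BacTiter-Glo luminescence. Growth restoration scores as activation.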
# Rango release inh = prevents RanGTP from dissociating the Rango-importin beta complex; O95149+P62826; Biochemical FRET Rango-importin beta, RanGTP-induced dissociation; Potency, µM (top dose mostly 46.1 µM), for inactives: at the highest dose activity change, negative = inhibition; 340,000 compounds, 0.071% hits; AID 540253; calls by dose curve; note: % of control where 0% means no effect; nearly all actives have a fitted effect of over 45% in size
#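 Two FRET readings bracket the reaction: one 5 min after compound meets Rango–importin beta, another 45 min after RanGTP-RCC1 (0.6 uM Ran, 0.2 uM RCC1, 2 mM GTP) is added. Only the second defines inhibition.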
# Active calls of the source: *; i = inactive; u = inconclusive; x = no result shown; ! = not confirmed by another sample. Unless noted, calls come from the whole dose curve; as a rule, active = well fitted curve in the direction sought with a large enough effect; inconclusive = small, poorly fitted or top-dose-only effect, or another doubt; inactive = no such curve, though single readings can be large; an effect the other way counts as inactive or inconclusive. Potency is the fitted concentration of half-maximal effect.
SMILES,S-ASM inh,Abeta yeast res,Rango-impB inh,TDP-43 yeast inh,aSyn yeast inh,Rango release inh
CC1=CCC2C(=O)N(c3ccc(Br)cc3C)C(=O)C2C1 (stereo not given),2%,i,-3%,u,0%,-18%
CC(=O)N(Cc1c(C)nn(-c2ccccc2)c1Cl)c1ccc(Cl)cc1,5%,i,-1%,6%,18%,2%
COc1ccccc1C(=O)OCc1c(-c2ccccc2)ncc2ccccc12,-13%,i,1%,25µM*,30%,4%
CCN(CC(=O)Nc1ccc2c(c1)OCCO2)C(=O)/C=C/c1cccc(Br)c1,x,i,0%,13µM*,15%,-4%
O=C(Nc1ccc2nc(-c3ccco3)c(-c3ccco3)nc2c1)N1CCCC1,x,x,x,x,-2%,x
C/C(=N/NC(=O)CCC(=O)Nc1ccc(Br)cc1)c1ccc(Br)cc1,-2%,i,-1%,10%,6%,-11%
O=C(CSc1nccn(-c2cccc(F)c2)c1=O)Nc1ccc(Cl)cc1F,17%,i,1%,18µM*,-78%,-1%
Cc1nc(-c2ccc(Br)cc2)ccc1C(=O)O,-2%,i,4%,16µM*,-9%,24%
O=C(Nc1ccc(C(F)(F)F)cc1)C1CCN(c2cnccn2)CC1,26%,i,-2%,16µM*!,-8%,24%
CN(Cc1cnc2nc(N)nc(N)c2n1)c1ccc(C(=O)NC(CCC(=O)O)C(=O)O)cc1 (stereo not given),257%,i,u,16µM*,2%,u
CCCCOc1ccc(C(=O)NCCc2sc(-c3cccc(F)c3)nc2C)cc1,x,i,x,u,x,x
CCOc1cccc(C(=O)N(Cc2ccc(C(C)C)cc2)C2CCS(=O)(=O)C2)c1 (stereo not given),x,i,x,u,x,x
CCCC(=O)NC(=S)Nc1cccc(NC(=O)c2ccccc2Cl)c1,-6%,i,4%,11µM*,5%,-1%
CCOc1cccc(NC(=O)C2CC(=O)N(C)C(=Nc3ccccc3)S2)c1 (stereo not given),u,u,0%,u,20µM*,-6%
N#Cc1c(NC(=O)C2CC(c3c(F)cccc3Cl)=NO2)sc2c1CCC2 (stereo not given),-7%,i,2%,14%,7%,-20%
Cc1ccc2onc(CNC(=O)N3CCN(c4cccc(C)c4C)CC3)c2c1,x,i,x,20µM*,x,x
O=C(O)Cn1c(-c2cccs2)cc2cc(Cl)ccc21,x,i,x,18µM*,x,x
O=S(=O)(c1ccccc1Cl)N1CCCC1c1nc(-c2ccccc2Cl)no1 (stereo not given),-4%,i,-1%,14µM*,16%,7%
N/C(=N\OC(=O)CC1CCCCC1)c1cccc(Br)c1,0%,i,0%,3.2µM*,-34%,-7%
Cc1ccc2c(C)c(C(=O)N3CCN(C4CCS(=O)(=O)C4)CC3)oc2c1C (stereo not given),2%,i,-1%,5%,1%,-15%
Cc1cccc2cc(CN(Cc3nnnn3Cc3ccco3)C3CCCC3)c3nnnn3c12,-3%,i,-4%,7.1µM*,u,-10%
CN(C)CCCNc1cc(C(C)(C)C)nc2c(-c3ccc(Cl)cc3)cnn12,-3%,i,2%,-13%,-25%,3%
COc1ccccc1NC(=O)c1c(C)cc(C)nc1SCC(=O)Nc1ccc(C)cc1,x,i,x,18µM*,x,x
Nc1nc(-c2cccs2)c(-c2cccs2)s1,-3%,i,0%,16µM*,-11%,4%
CC(=O)Nc1ccc(Nc2ncnc3c2c(-c2ccccc2)cn3-c2ccc(C)c(Cl)c2)cc1,x,i,x,16µM*,x,x
SMILES,S-ASM inh,Abeta yeast res,Rango-impB inh,TDP-43 yeast inh,aSyn yeast inh,Rango release inh
COC1=C(OC)C(=O)c2ccccc2C1=O,x,x,x,x,10%,x
CN(C)Cc1c(C(=O)N/N=C/c2ccc(OCc3c(F)cccc3Cl)cc2)nnn1-c1nonc1N,-9%,i,-4%,11µM*,-1%,0%
Brc1ccc2nc(-c3ccco3)c(Cc3ccsc3)n2c1,x,i,x,3.2µM*,6%,x
CCOC(=O)c1c(C)[nH]c(C)c1S(=O)(=O)N1CCCC(C(=O)NCc2ccc(N(C)C)cc2)C1 (stereo not given),x,i,x,0%,x,x
O=C(CCCCCn1c(=S)[nH]c2ccccc2c1=O)NCc1ccc2c(c1)OCO2,2%,i,-6%,7.1µM*,1%,-19%
Cc1ccc(N2CCN(C(=O)c3cccc([N+](=O)[O-])c3)CC2)cc1Cl,-5%,u,-6%,13µM*,7%,17%
Cc1cccc(C(=O)O/N=C(\N)c2ccccn2)c1,17%,i,1%,13µM*,-24%,-2%
O=Cc1c(NCc2ccccc2F)c2ccccc2[nH]c1=O,-2%,i,-4%,11µM*,0%,-10%
COc1ccccc1CNC(=O)c1ccc2c(c1)nc(C)n2-c1ccccc1OC,x,i,x,-9%,x,x
Cc1ccc(C(=O)c2cccc(N)c2)cc1C,1%,i,-2%,3%,8%,-9%
Cc1ccc(CSCC(=O)Nc2ccc3c(c2)OCO3)cc1,-3%,i,5%,26%,5%,32%
Cc1nn(-c2ccccc2)c(N)c1Sc1ccccc1[N+](=O)[O-],1%,i,0%,16%,13%,25%
O=C(Oc1cccc(-n2cnnn2)c1)C1CCCCC1,2%,i,-1%,11µM*,x,-13%
COC(=O)c1cc(C(=O)c2cccc(Cl)c2Cl)cn1C,-5%,i,-1%,18µM*,13%,19%
O=C(O)/C=C/c1ccccc1Oc1ccccc1,-3%,i,0%,18µM*,30%,-4%
Cc1ccc(-c2nnc(C3CCN(S(=O)(=O)c4ccc(C)c(C)c4)CC3)o2)cc1,x,i,x,u,x,x
CCOc1ccc(NC(=O)c2oc(=O)c3ccccc3c2-c2ccc(C)cc2)cc1,x,i,x,21%,x,x
O=C1c2ccccc2C(=O)N1CCCc1c[nH]c2ccc(Cl)cc12,-3%,i,1%,10µM*,5%,4%
COc1cc(NC(=O)CN2C(=O)c3ccccc3Sc3ccc(C(=O)N4CCCC4)cc32)cc(OC)c1,x,i,x,5%,x,x
COc1cccc(Cn2c(C(C)n3c(-c4cnccn4)nc4ccccc43)nc3ccccc32)c1 (stereo not given),x,i,x,14µM*,u,x
CCOc1ccc(CCNC(=O)c2cc(Nc3ccc(C)cc3C)nc3ccccc23)cc1OCC,x,i,x,2%,x,x
CC(C)(C)c1ccc(C(=O)NCCc2csc3nc(-c4ccccc4F)nn23)cc1,x,i,x,35µM*,x,x
